RecA splice inh = Mtb RecA intein splicing inhibition; cell-free RecA intein splicing, fluorescence; inhibition, % (test concentration not listed); hit rate 0.75% among 290,000; in the data active = inhibition above about 30%; inconclusive = no clear call, values can overlap the other calls;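 note: 0% = vehicle wells and 100% = reference inhibitor control wells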
Mtb UGM inh = inhibitors of M. tuberculosis UDP-galactopyranose mutase; inhibition, % at 10 µM; P9WIQ1; purified UGM, fluorescence polarization probe displacement; hit rate 0.06% among 320,000; in the data active = inhibition above about 10%, passing the limit was not always enough; inconclusive = no clear call, values can overlap the other calls
Mtb bLac sens = beta-lactam sensitization of Mtb H37Rv | M. tuberculosis H37Rv growth with meropenem, percent inhibition | inhibition, % at 25 µM | hit rate 0.27% among 330,000; call rule not given here;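 note: growth measured after seven days incubation then overnight dye step; 0% = bacteria only wells and 100% = bacteria with antibiotic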
GDH-TPI inh = counter-screen for M. tuberculosis FBA inhibitors: GDH-TPI coupled enzymes; GDH-TPI coupled enzyme counterscreen, NADH absorbance; inhibition, % at 4.8 µM; hit rate 1.2% among 360,000; AID 588335; in the data active = inhibition above about 30%;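 note: 0% = DMSO wells and 100% = wells lacking the enzyme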
Rv3671c protease = Rv3671c (M. tuberculosis) protease inhibition; inhibition, % at 5.96 µM; hit rate 0.048% among 320,000; AID 2606; in the data active = inhibition above about 38%;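 note: extracellular domain of Rv3671c used as enzyme; 0% = enzyme with DMSO and 100% = no enzyme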
Target sequence (P9WHR9 whole entry, looked up, the tested form may be a part): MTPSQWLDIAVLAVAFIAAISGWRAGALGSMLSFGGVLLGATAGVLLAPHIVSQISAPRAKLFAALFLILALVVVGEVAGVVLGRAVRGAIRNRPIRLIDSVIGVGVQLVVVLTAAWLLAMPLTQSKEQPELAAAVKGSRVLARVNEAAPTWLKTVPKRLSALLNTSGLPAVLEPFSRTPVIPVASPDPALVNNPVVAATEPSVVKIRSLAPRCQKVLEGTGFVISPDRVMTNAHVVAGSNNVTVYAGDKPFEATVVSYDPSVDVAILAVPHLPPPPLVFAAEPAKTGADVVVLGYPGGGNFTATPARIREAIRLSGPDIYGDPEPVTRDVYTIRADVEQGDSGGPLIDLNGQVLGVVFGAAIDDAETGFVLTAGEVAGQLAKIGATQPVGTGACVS
Mtb FBA inh = inhibitors of M. tuberculosis fructose-bisphosphate aldolase; P9WQA3; purified M. tuberculosis FBA, fluorescence read-out; inhibition, % at 1 µM; hit rate 2.3% among 360,000; AID 588726; in the data active = inhibition above about 27%;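 note: 0% = vehicle and 100% = reference inhibitor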
An asterisk follows results filed as active; i = inactive; ? = inconclusive; . = no result given; + = active, no number. Most compounds without a hit are left out; they make up all but 4% or so of the library.

SMILES | RecA splice inh | Mtb UGM inh | Mtb bLac sens | GDH-TPI inh | Rv3671c protease | Mtb FBA inh
O=S(=O)(c1ccc(-c2cn3ccccc3n2)cc1)N1CCOCC1 | 2 | -2 | ? | -6 | -3 | +
CC(OCC(O)CN1CCN(S(=O)(=O)c2ccc(Cl)cc2)CC1)c1ccc(Cl)cc1 (stereo unspecified) | . | . | . | 11 | . | -2
Cc1c(OC(C(=O)O)c2ccccc2)ccc2c1oc(=O)c1ccccc12 (stereo unspecified) | 0 | -1 | -6 | 24 | 1 | 139*
COc1ccc([N+](=O)[O-])cc1/C=N/NC(=O)/C(=C\c1cccs1)NC(=O)c1ccccc1 | 0 | -1 | -3 | 43* | -6 | -2
COc1ccc(C(=O)OC(C)CN2CCOCC2)cc1OC (stereo unspecified) | -1 | 0 | 0 | 5 | -6 | 121*
CN(CC(=O)Nc1cccc(F)c1)C(=O)CN1C(=O)C2CCCCC2C1=O (stereo unspecified) | . | 3 | -10 | -9 | 2 | 0
COc1ccc(C(=O)NCC(=O)N2CCN(C(=O)c3ccco3)CC2)cc1[N+](=O)[O-] | . | 11* | -10 | 12 | -2 | 3
C=CS(=O)(=O)c1c2cc(OC)ccc2nc2ccc(OC)cc12 | . | . | . | 9 | . | 38*
CCc1cc(=O)oc2cc(OC(C)=O)cc(OC(C)=O)c12 | -44 | 2 | -10 | 23 | 3 | +
Cn1cc(/C=C2\C(=O)NC(=O)N(c3ccccc3)C2=O)c2ccccc21 | -3 | 14* | 98 | 9 | -5 | -5
CCCn1c(C)nc2c(c1=O)c1nc3ccccc3nc1n2CCC1=CCCCC1 | -10 | 1 | -2 | 17 | 4 | 91*
COCc1ccc(-c2ccc3c(c2)c(C#Cc2ccsc2)c(-c2cc(OC)cc(OC)c2)n3C)cc1 | . | 0 | -5 | 33* | -5 | 3
COc1nc(NCCc2ccc(OC)c(OC)c2)nc(OC)n1 | . | -1 | -2 | 9 | -2 | 0
COc1cc(OC)cc(-c2c(C#Cc3ccsc3)c3cc(-c4ccc(OC)c(F)c4)ccc3n2C)c1 | . | 1 | -1 | 32* | -11 | 4
COCc1nc(-c2ccc(-c3ccc(OC)cc3)nc2OC)no1 | 3 | . | 63 | 17 | -6 | +
NS(=O)(=O)c1ccc(N2N=C(c3ccccc3)CC2c2ccccc2Cl)cc1 (stereo unspecified) | . | . | . | 25 | . | 188*
COC(=O)[C@H](CC(C)C)N(Cc1ccccc1)S(=O)(=O)N(Cc1ccc(OC)cc1)[C@@H](CC(C)C)C(=O)OC | . | 0 | 0 | 4 | 2 | -1
CC(C)(C)c1[nH]nc2c1C(c1ccsc1)C(C#N)=C(N)O2 (stereo unspecified) | 27 | 1 | -4 | 1 | -12 | 7
O=C(O)COc1cccc(/C=C2/SC(=S)N(Cc3ccccc3)C2=O)c1 | 45* | 0 | 3 | 14 | -29 | 2
Cc1c(CC(=O)N[C@@H](C)C(=O)O)c(=O)oc2cc3c(cc12)CCC(C)(C)O3 | -1 | -2 | 10 | 26 | 7 | +
COCCN(C(=O)CSc1nnc(-c2ccc(C)c(C)c2)o1)c1c(N)n(CC(C)C)c(=O)[nH]c1=O | 1 | -2 | 0 | -3 | 1 | -2
Nc1nc(-c2nc3ccccc3[nH]2)cs1 | -3 | -2 | 0 | 16 | 1 | 0
CCCCCCSC1=C(C#N)C(=O)NC2(CCCCC2)S1 | 5 | 4 | 2 | 13 | -3 | -6
CNc1oc(-c2cccc3ccccc23)nc1C#N | 1 | -2 | 31 | 13 | -9 | +
C[C@@H](C(=O)N1CCN(c2ccccc2)CC1)N1C(=O)C2CC=CCC2C1=O (stereo partly specified) | . | 1 | -2 | 3 | 1 | 0
SMILES | RecA splice inh | Mtb UGM inh | Mtb bLac sens | GDH-TPI inh | Rv3671c protease | Mtb FBA inh
CCN(CC(=O)NCc1ccc(F)cc1)C(=O)COc1ccccc1[N+](=O)[O-] | . | 2 | -1 | 7 | 15 | 1
Cn1c(=O)c2[nH]c(N=NN3CCCCC3)nc2n(C)c1=O | . | . | . | 54* | . | -7
CC1CC(C)CN(C(=O)CCC(=O)Nc2nnc(C3CCCCC3)s2)C1 (stereo unspecified) | -3 | -1 | 1 | 4 | 1 | 0
Cc1ccc(C(=O)N/N=C\c2ccc[nH]2)cn1 | 0 | 1 | 2 | 47* | -6 | -1
CCOC(=O)C1(Cc2cccc(Cl)c2)CCCN(C(=O)c2cnn(CC)c2)C1 (stereo unspecified) | 0 | -2 | -5 | 4 | 5 | 3
COc1cc(C=NNC(=O)c2ccccc2NS(=O)(=O)c2cccs2)cc(OC)c1O | . | 1 | 5 | 23 | 10 | 0
COc1ccc(S(=O)(=O)N2CCN(C)CC2)cc1NC(=O)c1ccccc1 | -3 | 2 | -3 | 15 | -8 | 0
CN(C)c1ccc(C(=O)c2ccc(O)cc2O)cc1 | 7 | -2 | -1 | 19 | -7 | -2
COC(=O)Cc1c(C)c2ccc(OCC(=O)N(C)C3CCS(=O)(=O)C3)cc2oc1=O (stereo unspecified) | -1 | -1 | -6 | 17 | 3 | 114*
COc1ccc(Cc2nnc3n2N=C(c2cc4ccccc4o2)CS3)cc1OC | 1 | 1 | 2 | 41* | -6 | -2
N#C/C(=N\Nc1cc(Cl)cc(Cl)c1)c1nnc2n1CCCCC2 | -3 | 0 | 5 | 33* | -6 | -4
CC1CCN(N=Nc2nc3c([nH]2)c(=O)n(C)c(=O)n3C)CC1 | . | . | . | 31* | . | -2
COC(=O)N/N=C/c1cc(N=Nc2ccccc2)ccc1O | 3 | 1 | 86 | 38* | 8 | -6
CCOC(=O)C1CCN(C(=O)c2ccc(S(=O)(=O)Nc3ccccc3OC)cc2)CC1 | . | 3 | -4 | 4 | -1 | 0
Cc1cc(C)n(C(C)CC(=O)Nc2ccc3c(c2)OCO3)n1 (stereo unspecified) | 5 | -1 | 10 | -2 | 7 | 1
Cc1ccc(S(=O)(=O)N2CCN(C(=O)Cn3c(=O)cnc4ccccc43)CC2)cc1 | . | 2 | -4 | 3 | 3 | 6
COCCNC(=O)Cc1c(C)c2cc3c(cc2oc1=O)OC(C)(C)CC3 | 0 | 1 | -5 | 16 | . | 165*
COc1cc(C2C(C#N)=C(N)OC3=C2C(=O)CCC3)ccc1OC(=O)N1CCOCC1 (stereo unspecified) | 0 | 3 | 0 | -2 | 1 | -2
Cc1nc2ccccc2c2c1C(=O)N(C(C)C)C2=O | 41* | -1 | -7 | 4 | -6 | -2
O=C(CCc1c[nH]c2ccccc12)N/N=C/c1ccc2c(c1)OCO2 | -2 | 0 | -6 | 38* | -1 | -1
c1ccc2c(c1)Cn1nnnc1-2 | -2 | 2 | -1 | -2 | -5 | 135*
O=C(OCc1cn([C@@H]2C[C@H](c3ccccc3)N(C(=O)C3CCCCC3)C[C@H]2O)nn1)c1ccccc1 | . | . | . | 14 | . | 4
COc1ccc(CCNC(=O)COC(=O)c2ccc(C)s2)cc1 | . | -2 | -2 | -3 | -6 | 2
Cc1cc(NC(=O)Cc2ccccc2[N+](=O)[O-])no1 | 2 | 1 | 0 | -1 | 0 | 0
Cc1ccc(NC(=O)COC(=O)c2cccc(C)c2[N+](=O)[O-])cc1S(=O)(=O)N1CCCCC1 | . | 0 | 2 | 4 | -121 | 3
